Screening data: PubChem BioAssay, several laboratories
PTEN del growth – PTEN-deleted cell growth suppression; HCT116 PTEN-null viability, CellTiter-Glo, 60 h; hits give low values; actives 1.2% (n = 140,000); viability, % at 10 µM;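 active means viability at or below a set limit, 4 SD under the median of all tested compounds, cut at about 3.7% in these data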;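 further: PTEN knockout HCT116 line with beta catenin targeted HCT116 as companion control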
ROMK mod – modulators of human ROMK potassium channel; AID 1918; actives 2% (n = 130,000); P48048; B-score at 10 µM; Tet-inducible ROMK, thallium flux fluorescence; actives lie on both sides;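 active means signal ratio slope over the read window, or its plate-corrected B-score, at least 3 SD from the plate mean, either direction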;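 further: B-score of the F/F0 ratio slope over 7 to 12 s after thallium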
Target sequence (P48048 whole entry, looked up): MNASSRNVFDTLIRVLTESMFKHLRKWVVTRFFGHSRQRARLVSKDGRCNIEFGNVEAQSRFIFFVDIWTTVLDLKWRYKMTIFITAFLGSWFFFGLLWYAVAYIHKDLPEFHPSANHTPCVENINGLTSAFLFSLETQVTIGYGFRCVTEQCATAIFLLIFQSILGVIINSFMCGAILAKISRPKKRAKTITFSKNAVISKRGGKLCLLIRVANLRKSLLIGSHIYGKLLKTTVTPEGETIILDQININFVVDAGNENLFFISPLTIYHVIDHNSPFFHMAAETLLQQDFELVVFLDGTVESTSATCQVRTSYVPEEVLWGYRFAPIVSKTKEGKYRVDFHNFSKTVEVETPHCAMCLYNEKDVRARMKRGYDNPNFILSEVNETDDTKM
HCT116 bCat-KO – beta-catenin-lacking colon tumor cell growth suppression. HCT116 beta-catenin knockout viability, CellTiter-Glo, 60 h; hits give low values. viability, % at 10 µM. actives 1.5% (n = 140,000);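 active means viability at or under a set limit, the compound median less 4 SD, cut at about 6% in these data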
INS promoter inh – TRM-6 insulin promoter activity inhibition. inhibition, % at 2 µM. TRM-6 cells (human fetal islet line), insulin promoter-eGFP reporter, imaging; reporter expression induced with tamoxifen. AID 1273. actives 0.9% (n = 130,000);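 active means inhibition above the mean plus 3 SD, with well images judged a real hit on visual review, cut at about 60% in these data, passing the limit was not always enough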
p97 ATPase inh – inhibitors of human p97 ATPase | P55072 | recombinant p97 ATPase, Kinase-Glo ATP luminescence, 3 h | inhibition, % at 8 µM | actives 0.42% (n = 220,000) | AID 1481; in the data active means inhibition above about 15%
Lmaj promast – reduces viability of Leishmania major promastigotes | resazurin fluorescence viability | inhibition, % at 10 µM | actives 9% (n = 200,000); in the data active means inhibition above about 50%;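 further: promastigotes grown with compound for 44 hours at 28 °C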
Numbers stand for hits; i = inactive; ? = inconclusive; nt = no result given. Rows were chosen to be rich in hits. Some 10% of all compounds tested hit in one or more screens of this group.

SMILES	PTEN del growth	ROMK mod	HCT116 bCat-KO	INS promoter inh	p97 ATPase inh	Lmaj promast
Cc1ccc(S(=O)(=O)N(c2cccc(C(F)(F)F)c2)C2C=CS(=O)(=O)C2)cc1 (stereo unspecified)	i	i	i	i	i	i
CN1CCN(C(=O)c2cnn3c2NC(c2ccccc2)CC3C(F)(F)F)CC1 (stereo unspecified)	nt	i	nt	nt	i	i
Cc1noc(C)c1S(=O)(=O)Nc1ccccc1N1CCOCC1	nt	nt	nt	nt	i	nt
O=C(c1cccc(F)c1)n1nnc2ccccc21	i	nt	i	81	i	i
[O-][n+]1c2c(nc3c1-c1ccccc1C3O)CCCC2 (stereo unspecified)	nt	i	nt	i	i	i
COCCn1c(Cc2cccn2C)nnc1SCC(=O)NCc1ccc2c(c1)OCO2	nt	i	nt	nt	i	i
Cc1ccc(-c2csc(=S)[nH]2)cc1	nt	10.5	nt	i	i	i
COc1ccc(N2CCN(C(CNC(=O)c3cccc(Cl)c3)c3cccnc3)CC2)cc1 (stereo unspecified)	i	i	i	?	i	96
CC(C)OC(=O)c1cc(NC(=S)Nc2ccc([N+](=O)[O-])cc2)cc(C(=O)OC(C)C)c1	i	nt	i	nt	i	100
CC1Cn2c(nnc2-c2cccc(Cl)c2)S1 (stereo unspecified)	i	nt	i	nt	i	i
Cc1ccc(OCC(=O)N(c2ccccn2)C2CCCCC2)c(C)c1	i	i	i	i	i	87
COc1ccc(CCNc2nc(N3CCOCC3)nc(N3CCOCC3)n2)cc1OC	i	i	i	i	i	i
Cc1cc(N2CCN(C)CC2)nc2ccc(NC(=O)c3ccc4c(c3)OCO4)cc12	i	nt	i	i	i	100
C/C(N)=C(/C#N)C(=O)COC(=O)c1cc(S(=O)(=O)N2CCCCC2)ccc1C	i	nt	i	i	i	71
Cc1cc(Cl)ccc1NC(=O)/C=N/O	nt	i	nt	nt	i	nt
O=C1c2cccc3cccc(c23)C(=O)N1OS(=O)(=O)c1ccc(Br)cc1	i	nt	i	i	i	i
COc1ccc(N2C(S)=C(C#N)C(=O)NC2c2ccc(OC)c(OC)c2)cc1 (stereo unspecified)	nt	i	nt	nt	i	i
O=S(=O)(/C=C/c1ccccc1)N1CCN(Cc2ccc3c(c2)OCO3)CC1	nt	i	nt	nt	i	85
Clc1ccccc1N/N=C/c1ccc2c(c1)OCO2	i	i	i	64	i	i
CC(CNCC1CCCO1)COc1ccccc1 (stereo unspecified)	i	i	i	i	i	62
C=CCn1c(SCC(=O)c2[nH]c(C)c(C(=O)OCC)c2C)nc2scc(-c3ccccc3)c2c1=O	1.3	i	2.0	i	i	i
COc1ccc(C2NCCc3c2[nH]c2ccccc32)cc1COc1ccc(F)cc1 (stereo unspecified)	0.9	i	1.2	i	i	100
Cc1ccc(/C(O)=C2/C(=O)C(=O)N(CCN3CCOCC3)C2c2cccs2)cc1 (stereo unspecified)	i	nt	i	i	i	i
O=C(c1ccc(F)cc1)N(c1ccccn1)C1CCCCC1	nt	nt	nt	nt	i	i
CC(=O)/C(N)=N/Nc1cccc(Cl)c1	i	i	i	i	i	i
SMILES	PTEN del growth	ROMK mod	HCT116 bCat-KO	INS promoter inh	p97 ATPase inh	Lmaj promast
Nc1ncnc2c1cnn2C1CCCCC1	nt	nt	nt	nt	i	nt
O=C1ON=C(c2ccc(Cl)cc2)/C1=C/c1ccc(O)cc1	nt	i	nt	nt	i	65
Nc1nc2n(n1)C(=O)CC(c1ccccc1)N2 (stereo unspecified)	nt	i	nt	i	i	i
COc1ccc(OCCNS(=O)(=O)c2ccc3oc4ccccc4c3c2)cc1	i	nt	i	i	i	i
CCOc1ccc(NC(=O)N2CCC(c3nc4ccccc4[nH]3)CC2)cc1	nt	i	nt	i	i	i
C(=N\c1nc2ccccc2n1CCN1CCCCC1)/c1ccc2c(c1)OCO2	i	nt	i	i	i	i
Cc1ccnc(NC(=O)c2ccc([N+](=O)[O-])o2)c1	i	i	3.5	i	i	99
Cc1cc(OCC(=O)O)c2cccc(C)c2n1	i	i	i	nt	i	i
O=C1c2ccccc2C(=O)c2c1cccc2-n1nnc2ccccc21	nt	nt	nt	nt	i	nt
CC1Cc2ccccc2N1C(=O)CN1CCC(n2nnc3cc(C(F)(F)F)ccc32)CC1 (stereo unspecified)	i	i	i	nt	i	95
CC1CCCN(CC(O)COCc2ccc3c(c2)OCO3)C1 (stereo unspecified)	nt	i	nt	nt	i	i
COC(=O)C1=C(C)N(Cc2ccco2)C(=O)/C1=C\c1ccc([N+](=O)[O-])cc1	nt	i	nt	nt	i	99
O=C1CCCC2=C1C(c1ccccn1)Nc1ccc(C(=O)c3ccccc3)cc1N2 (stereo unspecified)	i	i	i	i	i	67
CCc1ccc(C2=NN(c3ccc(S(N)(=O)=O)cc3)C(c3ccc(F)cc3)C2)cc1 (stereo unspecified)	i	nt	i	i	i	78
O=C(Nc1ccc(Cl)cc1)c1cccs1	i	i	i	i	i	i
CCSc1nnc(CNC(=O)C23CC4CC(CC(C4)C2)C3)n1C1CCCCC1	i	nt	i	nt	i	i
O=C(C[n+]1cc(-c2ccc(Cl)cc2)n2c1CCC2)N1c2ccccc2Sc2ccccc21	i	i	i	i	i	81
COc1ccc(NC(=O)CN2CCN(C3c4ccccc4-c4ccccc43)CC2)c(OC)c1	i	i	i	i	i	i
COCc1cc(=O)[nH]c(Nc2nc(C)c3ccccc3n2)n1	2.3	i	1.7	i	i	79
Cc1cccc(Nc2nnc(SCC(=O)Nc3cccc(S(=O)(=O)N4CCCCC4)c3)s2)c1	i	nt	i	i	i	i
CN(C)C(=O)CSc1nc2ccc(N3C(=O)c4ccccc4C3=O)cc2s1	nt	nt	nt	nt	i	nt
Clc1ccc2c(N/N=C/c3cccc(Br)c3)ccnc2c1	1.7	nt	2.2	73	i	100
S=C(NCCN1CCOCC1)Nc1ccc(Cl)c(Cl)c1	nt	i	nt	i	i	55
COc1ccc(NCc2nnc(SCC(=O)Nc3nc(-c4ccccc4)cs3)n2-c2ccccc2)cc1	1.8	i	1.3	i	i	i
CCC(C)OC(=O)C[N+](C)(C)CCOC1CC2CCC1(C)C2(C)C (stereo unspecified)	nt	i	nt	nt	i	96
O=C(/C=C/c1cccc(O)c1)c1cccnc1	nt	i	nt	i	i	98.6
CS(=O)(=O)N1CCN(c2ccc(NC(=O)c3ccc([N+](=O)[O-])o3)cc2)CC1	nt	i	nt	nt	i	94.7
Clc1ccc(OCCSc2ncccn2)cc1	i	i	i	66	i	i
Cc1c(-c2ccn[nH]2)cc(NC(=O)c2ccc(Cl)cc2)c(=O)n1N	nt	i	nt	i	i	i
